The values below come from PubChem BioAssay (EPA / NIEHS).

Inconclusive results are not listed. Active and inactive are the calls of the source. The calls were made as follows: active = hit-call score of the fitted dose curve at least 0.9, where 1 is the maximum; inconclusive = response in the unintended direction; inactive = score below 0.9.

Sequence of human Adenosine A2a Receptor (AdoRA2a), ADORA2A (gene 135) (P29274 whole entry, looked up): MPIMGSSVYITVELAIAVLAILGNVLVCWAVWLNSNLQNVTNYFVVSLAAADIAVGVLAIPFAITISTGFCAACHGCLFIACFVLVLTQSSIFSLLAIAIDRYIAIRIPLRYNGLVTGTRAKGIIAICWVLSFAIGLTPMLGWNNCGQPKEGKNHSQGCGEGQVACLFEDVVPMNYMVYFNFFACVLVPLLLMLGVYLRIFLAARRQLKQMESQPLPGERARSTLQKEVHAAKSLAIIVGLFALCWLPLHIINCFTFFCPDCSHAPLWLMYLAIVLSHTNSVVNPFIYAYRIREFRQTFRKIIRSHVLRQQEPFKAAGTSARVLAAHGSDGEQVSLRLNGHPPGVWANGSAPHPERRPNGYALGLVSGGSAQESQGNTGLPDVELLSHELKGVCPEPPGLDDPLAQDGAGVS
Sequence of human Adenosine A1 Receptor (AdoRA1), ADORA1 (gene 134) (P30542 whole entry, looked up): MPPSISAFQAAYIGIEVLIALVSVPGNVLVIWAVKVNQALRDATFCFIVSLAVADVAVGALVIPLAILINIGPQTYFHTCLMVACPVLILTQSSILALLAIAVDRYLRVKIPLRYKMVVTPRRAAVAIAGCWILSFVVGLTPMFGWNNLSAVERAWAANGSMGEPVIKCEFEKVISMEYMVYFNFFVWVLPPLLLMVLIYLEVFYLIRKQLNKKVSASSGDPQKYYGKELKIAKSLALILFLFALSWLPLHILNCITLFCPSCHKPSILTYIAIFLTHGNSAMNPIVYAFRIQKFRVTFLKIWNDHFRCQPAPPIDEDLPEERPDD
Sequence of human Adrenergic, Beta 1 Receptor (Adrb1), ADRB1 (gene 153) (P08588 whole entry, looked up): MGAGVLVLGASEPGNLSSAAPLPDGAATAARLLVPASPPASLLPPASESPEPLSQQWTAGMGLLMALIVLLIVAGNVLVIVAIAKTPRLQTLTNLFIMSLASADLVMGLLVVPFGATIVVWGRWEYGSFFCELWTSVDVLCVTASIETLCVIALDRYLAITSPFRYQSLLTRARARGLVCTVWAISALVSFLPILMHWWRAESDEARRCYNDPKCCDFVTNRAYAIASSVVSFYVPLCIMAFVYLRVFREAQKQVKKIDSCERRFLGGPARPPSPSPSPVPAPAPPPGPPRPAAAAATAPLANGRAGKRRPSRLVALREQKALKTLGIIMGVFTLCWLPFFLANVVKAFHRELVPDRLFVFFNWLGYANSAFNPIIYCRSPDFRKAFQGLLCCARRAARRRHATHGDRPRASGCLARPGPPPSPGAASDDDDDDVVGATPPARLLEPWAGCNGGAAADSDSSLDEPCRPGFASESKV
Sequence of human Serotonin, 5-Hydroxytryptamine Receptor 6 (5HT6), HTR6 (gene 3362) (P50406 whole entry, looked up): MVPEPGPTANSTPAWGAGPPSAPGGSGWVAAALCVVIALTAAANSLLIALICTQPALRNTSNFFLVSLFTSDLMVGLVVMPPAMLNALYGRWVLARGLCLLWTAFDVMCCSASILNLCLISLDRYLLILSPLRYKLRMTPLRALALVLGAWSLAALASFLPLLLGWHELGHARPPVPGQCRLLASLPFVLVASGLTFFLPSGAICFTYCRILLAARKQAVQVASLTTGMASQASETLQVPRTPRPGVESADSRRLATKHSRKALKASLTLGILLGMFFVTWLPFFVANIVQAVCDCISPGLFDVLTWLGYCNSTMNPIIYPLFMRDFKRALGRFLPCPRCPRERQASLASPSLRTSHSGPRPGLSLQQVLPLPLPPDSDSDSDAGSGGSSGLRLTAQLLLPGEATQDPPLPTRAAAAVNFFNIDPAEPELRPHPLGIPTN

The first experiment addresses human Serotonin, 5-Hydroxytryptamine Receptor 6 (5HT6), HTR6 (gene 3362) (UniProt P50406). Kind of experiment: NVS_GPCR_h5HT6: NovaScreen (NVS) G Protein-Coupled Receptor Assay for human Serotonin, 5-Hydroxytryptamine Receptor 6 (5HT6) (AID 2283253). The method, then:
NVS_GPCR_h5HT6 is a biochemical, single-readout assay that uses extracted gene-proteins from HEK293 in a cell-free assay. Measurements were taken 1 hour after chemical dosing in a 96-well plate.NVS_GPCR_h5HT6 is one of one assay component(s) measured or calculated from the NVS_GPCR_h5HT6 assay. It is designed to make measurements of radioligand binding, a form of binding reporter, as detected with scintillation counting signals by Filter-based radiodetection technology.Data from the assay component NVS_GPCR_h5HT6 was analyzed into 1 assay endpoint. This assay endpoint, NVS_GPCR_h5HT6, was analyzed in the positive analysis fitting direction relative to DMSO as the negative control and baseline of activity. Using a type of binding reporter, loss-of-signal activity can be used to understand changes in the binding as they relate to the gene HTR6. Furthermore, this assay endpoint can be referred to as a primary readout, because the performed assay has only produced 1 assay endpoint. To generalize the intended target to other relatable targets, this assay endpoint is annotated to the gpcr intended target family, where the subfamily is rhodopsin-like receptor.
Binding assays used specific radioligands (tritiated, iodinated) with non-radioactive competitive displacement ligands in agonist or antagonist protocols (as indicated) and various reference compounds and inhibitors to titrate specific binding to receptors and transporters. Most enzyme assays (CYPs, kinases, phosphatases, proteases, HDACs) used recombinant protein and specific substrates (fluorescence mostly, some colorimetric and radioactive) and inhibitors, followed by a biochemical separation of substrate and product. All assays for the biochemical HTS were initially run in duplicate at a single concentration (10 uM for CYP450 assays and 25 uM for all others). […] Each assay was run with positive and negative controls, and concurrent controls on every plate. The follow-up (secondary) screen tested active chemical-pairs in concentration series, as well as a few additional assays not tested in the primary screen, some selected negative inactives, and several cases re-run in the concentration series for confirmatory purposes.
For the compound `CCC(C)(c1ccc(O)cc1)c1ccc(O)cc1`, the AC50 was 6.29 µM (active).

`CC(C)(c1ccccc1)c1ccc(O)cc1`: the AC50 was 4.96 µM (active).

`Oc1ccc(C(c2ccc(O)cc2)(C(F)(F)F)C(F)(F)F)cc1`: the AC50 is 0.352 µM (active).

Take `Oc1ccc(Cl)cc1Cl`: the outcome was inactive.

Consider `COc1ccc(O)c(C(C)(C)C)c1`, for which the concentration at half-maximal activity (AC50) was 25 µM (active).

Regarding `CCCCCCCCCC[N+](C)(C)CCCCCCCCCC`, the AC50 is 13.9 µM (active).

Another experiment addresses human Adenosine A1 Receptor (AdoRA1), ADORA1 (gene 134) (UniProt P30542). Kind of experiment: NVS_GPCR_hAdoRA1: NovaScreen (NVS) G Protein-Coupled Receptor Assay for human Adenosine A1 Receptor (AdoRA1) (AID 2283254). The method, boiled down:
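Each chemical is first tested twice at 25 uM, actives later in dilution series, against a radioligand bound to human cortex membranes; after 1 h, filter-retained counts are compared with DMSO controls, lower signal indicating displacement.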
As for `CCC(C)(c1ccc(O)cc1)c1ccc(O)cc1`, the AC50 is 25 µM (active).

As for `Cc1cc2c3c(c1)C(c1ccccc1)=N[C@@H](NC(=O)c1ccncc1)C(=O)N3CC2`, the compound was called inactive.

Turning to `CC(C)(c1ccccc1)c1ccc(O)cc1`, the AC50 was 9.28 µM (active).

On to `Oc1c(Cl)c(Cl)c(Cl)c(Cl)c1Cl`, for which the compound was called inactive.

Consider `Oc1ccc(C(c2ccc(O)cc2)(C(F)(F)F)C(F)(F)F)cc1`, for which the half-maximal activity concentration (AC50) is 16.6 µM (active).

With `CCNc1nc(NC(C)C)nc(SC)n1`, the AC50 is 13.7 µM (active).

The target in a further experiment is human Serotonin, 5-Hydroxytryptamine Receptor 7 (5HT7), HTR7 (gene 3363) (UniProt P34969). The experiment is described as follows: NVS_GPCR_h5HT7: NovaScreen (NVS) G Protein-Coupled Receptor Assay for human Serotonin, 5-Hydroxytryptamine Receptor 7 (5HT7) (AID 2283255).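 Also: hits reduce specific radioligand binding relative to DMSO.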 The procedure, abridged: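 Radioligand displacement on membranes from CHO cells expressing human 5HT7, 1 h incubation, filter-based scintillation counting. Primary screen used a single 25 uM concentration in duplicate; actives were followed up in concentration series.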
Sequence of human Serotonin, 5-Hydroxytryptamine Receptor 7 (5HT7), HTR7 (gene 3363) (P34969 whole entry, looked up): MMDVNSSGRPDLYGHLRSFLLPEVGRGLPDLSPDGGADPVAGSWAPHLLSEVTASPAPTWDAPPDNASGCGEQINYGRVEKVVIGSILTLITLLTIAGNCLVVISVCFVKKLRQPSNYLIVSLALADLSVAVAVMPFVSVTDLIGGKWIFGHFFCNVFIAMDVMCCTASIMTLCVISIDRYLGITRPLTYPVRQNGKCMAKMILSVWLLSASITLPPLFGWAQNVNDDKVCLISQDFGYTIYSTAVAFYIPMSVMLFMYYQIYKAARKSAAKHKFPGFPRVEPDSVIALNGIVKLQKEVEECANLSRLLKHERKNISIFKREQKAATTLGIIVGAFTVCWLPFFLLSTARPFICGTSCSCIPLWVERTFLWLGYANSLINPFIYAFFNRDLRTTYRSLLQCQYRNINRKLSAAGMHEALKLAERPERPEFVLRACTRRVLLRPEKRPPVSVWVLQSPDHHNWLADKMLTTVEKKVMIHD
Regarding `CCC(C)(c1ccc(O)cc1)c1ccc(O)cc1`, the AC50 is 15.9 µM (active).

Regarding `Cc1cc2c3c(c1)C(c1ccccc1)=N[C@@H](NC(=O)c1ccncc1)C(=O)N3CC2`, the AC50 is 25 µM (active).

Regarding `C[C@]12CCC(=O)C=C1CC[C@@H]1[C@@H]2CC[C@]2(C)C(=O)CC[C@@H]12`, the result was inactive.

With `O=C(O)C(F)(F)C(F)(F)C(F)(F)C(F)(F)C(F)(F)C(F)(F)C(F)(F)C(F)(F)C(F)(F)F`, the AC50 is 16.4 µM (active).

As to `Oc1ccc(C(c2ccc(O)cc2)(C(F)(F)F)C(F)(F)F)cc1`, the AC50 was 5.73 µM (active).

For `COc1ccc(O)c(C(C)(C)C)c1`, the result was inactive.

With `CCCCCCCCCC[N+](C)(C)CCCCCCCCCC`, the AC50 is 5.73 µM (active).

Another experiment has as its target human Adenosine A2a Receptor (AdoRA2a), ADORA2A (gene 135) (UniProt P29274). The experiment is described as follows: NVS_GPCR_hAdoRA2a: NovaScreen (NVS) G Protein-Coupled Receptor Assay for human Adenosine A2a Receptor (AdoRA2a) (AID 2283256). The method, boiled down:
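Radioligand displacement on HEK293-derived membrane protein, cell-free; filter-based scintillation counting 1.5 hours after dosing, loss of signal vs DMSO. Single-point duplicate screen at 25 uM, actives retested in concentration series.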
Consider `O=C(O)C(F)(F)C(F)(F)C(F)(F)C(F)(F)C(F)(F)C(F)(F)C(F)(F)C(F)(F)C(F)(F)F`, for which the AC50 is 7.6 µM (active).

Turning to `Oc1c(Cl)c(Cl)c(Cl)c(Cl)c1Cl`, the AC50 was 13.1 µM (active).

Regarding `Oc1ccc(C(c2ccc(O)cc2)(C(F)(F)F)C(F)(F)F)cc1`, the AC50 was 25 µM (active).

As to `O=C(O)C(F)(F)C(F)(F)C(F)(F)C(F)(F)C(F)(F)C(F)(F)C(F)(F)C(F)(F)F`, the AC50 is 10.6 µM (active).

With `CCNc1nc(NC(C)C)nc(SC)n1`, the AC50 is 10 µM (active).

The target in the next experiment is human Adrenergic, Beta 1 Receptor (Adrb1), ADRB1 (gene 153) (UniProt P08588). The experiment is described as follows: NVS_GPCR_hAdrb1: NovaScreen (NVS) G Protein-Coupled Receptor Assay for human Adrenergic, Beta 1 Receptor (Adrb1) (AID 2283258). The method, boiled down:
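Cell-free radioligand displacement on receptor from human neuroepithelioma cells; 2 h after dosing, filter-based scintillation counting. Primary screen in duplicate at 25 uM, actives retested in concentration series; loss of signal vs DMSO baseline.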
Regarding `O=C(O)C(F)(F)C(F)(F)C(F)(F)C(F)(F)C(F)(F)C(F)(F)C(F)(F)C(F)(F)C(F)(F)F`, the AC50 was 21.3 µM (active).

`Oc1ccc(C(c2ccc(O)cc2)(C(F)(F)F)C(F)(F)F)cc1`: the AC50 was 19.3 µM (active).

Regarding `CCCCCCCCCC[N+](C)(C)CCCCCCCCCC`, the AC50 is 5.34 µM (active).

Regarding `CCCN(CCC)N=O`, the call was inactive.

Turning to `CCCCCCCCOC(=O)c1ccccc1C(=O)OCCCCCCCC`, the compound was called inactive.

What is called AC50 is the midpoint of the concentration-response curve, whichever way the signal moves.
